Data from PubChem BioAssay.
A number with no mark means an inactive call. How the calls were made is not given here.

What follows are compounds tested against Pantothenate synthetase (Mycobacterium tuberculosis (strain ATCC 25618 / H37Rv)) (UniProt P9WIL5) (assay: Recombinant Mtb pantothenate synthetase (PanC) inhibitors, coupled enzyme, confirmatory (AID 375;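 further: 0% = full reaction with vehicle and 100% = no enzyme background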)). Settings: coupled enzyme assay; at 10 µM, active compounds read high.
Chain of Pantothenate synthetase (Mycobacterium tuberculosis (strain ATCC 25618 / H37Rv)) (P9WIL5 whole entry, looked up): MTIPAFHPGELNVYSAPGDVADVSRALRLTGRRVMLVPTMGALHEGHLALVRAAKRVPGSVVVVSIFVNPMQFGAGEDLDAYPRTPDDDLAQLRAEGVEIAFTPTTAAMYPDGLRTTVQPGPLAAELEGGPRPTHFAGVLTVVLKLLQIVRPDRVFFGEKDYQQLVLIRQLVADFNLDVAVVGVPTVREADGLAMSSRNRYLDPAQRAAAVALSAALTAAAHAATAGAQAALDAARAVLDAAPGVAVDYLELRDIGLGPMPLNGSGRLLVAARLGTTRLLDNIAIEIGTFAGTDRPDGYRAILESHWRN

Row | SMILES | inhibition
1 | CC(=O)Nc1ccc(OCC(O)CN2CCN(c3cccc(Cl)c3)CC2)cc1 (stereo not given) | 3%
2 | COc1ccc(C(=O)Nc2ccccc2C(=O)NCCN2CCOCC2)cc1 | 0%
3 | Cc1cc(C)nc(NS(=O)(=O)c2ccc(N)cc2)n1 | 0%
4 | O=C(CCNS(=O)(=O)c1ccc(Br)s1)N1CCCCC1 | 0%
5 | CCOC(=O)c1cnc(SCC)[nH]c1=O | 0%
6 | CN(C)CCCN1C(=O)C(=O)/C(=C(/O)c2ccncc2)C1c1cccc(Br)c1 (stereo not given) | 1%
7 | CCOC(=O)Nc1cc(OC)c(OC)cc1Cc1nccc2cc(OC)c(OC)cc12 | 0%
8 | CCOC(=O)C1=C(C)NC(C)=C(C(=O)OC)C1c1cccc(Cl)c1Cl (stereo not given) | 4%
9 | COc1ccccc1OCc1ccc(C(=O)N2CCN(C(=O)c3ccco3)CC2)cc1 | 1%
10 | CCOC(=O)CSc1cn2c(n1)CCC2 | 3%
11 | Nc1nc(C2C(=O)CCCC2=O)cs1 | 0%
12 | CS(=O)(=O)N1CCN(C(=O)c2ccc(-c3ccccc3)cc2)CC1 | 9%
13 | COc1cccc(-c2csc(N3CCN(CC(=O)Nc4ccc5c(c4)OCO5)CC3)n2)c1 | 0%
14 | Cc1cc(C(N)=O)c2cc(Br)ccc2n1 | 10%
15 | Cc1ccc(-c2nn(C)c(=O)c3ccccc23)cc1S(=O)(=O)N1CCOCC1 | 9%
16 | Cc1nc2cc(Cl)ccc2n1CCO | 2%
17 | CCc1cc(=O)oc2cc(OC(C)=O)cc(OC(C)=O)c12 | 0%
18 | Cc1cc(/C=c2/sc3nc4ccccc4n3c2=O)c(C)n1-c1ccccn1 | 1%
19 | Cc1cccnc1-n1c(CCN2C(=O)c3ccccc3C2=O)nc2ccccc2c1=O | 9%
20 | Cc1nc2sc(C(c3cccc(F)c3)N3CCCCC3)c(O)n2n1 (stereo not given) | 0%

Row | SMILES | inhibition
21 | O=C(c1ccc(Br)o1)N1CCN(c2ccc3nnc(-c4ccccc4)n3n2)CC1 | 1%
22 | O=C(Nc1ccc(N2CCCC2)cc1)c1cccc(F)c1 | 4%
23 | N#Cc1ccccc1Cn1c(=O)n(Cc2ccc(C(=O)NCc3ccco3)cc2)c(=O)c2ccccc21 | 0%
24 | O=S(=O)(NC1CCCC1)c1ccccc1Cl | 0%
25 | C=CCn1c(=O)[nH]c2cc(C(=O)N3CCN(c4ccc(C(C)=O)cc4)CC3)ccc2c1=O | 1%
26 | CCSCCNC(=O)c1cc(-n2cnnc2)ccc1Cl | 0%
27 | O=C(CN(c1ccc(F)cc1)S(=O)(=O)c1ccc2c(c1)OCCO2)Nc1ccc2c(c1)OCO2 | 3%
28 | Cc1onc(-c2ccccc2Cl)c1C(=O)Nc1cccnc1 | 5%
29 | COc1ccc(N2CCN(C(=O)CSc3ccccc3N)CC2)cc1 | 0%
30 | CCN(CC)CCOC(=O)c1cccc(OC)c1 | 0%
31 | CC(NC(=O)C1CC1)C(c1cccs1)N1CCN(c2ccccc2)CC1 (stereo not given) | 0%
32 | Cc1ccc2cc(CN(CC3CCCO3)S(=O)(=O)c3ccc4c(c3)OCCO4)c(=O)[nH]c2c1C (stereo not given) | 2%
33 | COC(=O)c1c(C)oc2ccc(NS(=O)(=O)c3cccs3)cc12 | 0%
34 | CCc1nc(SCC(=O)Nc2nccs2)c2oc3ccccc3c2n1 | 0%
35 | COC(=O)c1cc(-c2ccccc2)sc1NC(=O)c1cc(C)on1 | 0%
36 | CN(C)CCNC(=O)c1ccc(COCC(F)(F)F)cc1 | 0%
37 | O=C(O)CC(C(=O)Nc1cccc(C(F)(F)F)c1)C1CCCO1 (stereo not given) | 1%
38 | COc1ccc(Cn2c(N)c(C#N)c3nc4ccccc4nc32)cc1OC | 1%
39 | CC(=O)Nc1ccccc1OCc1nnc(-c2cccs2)o1 | 0%
40 | CCOc1cc(S(=O)(=O)NCc2ccccn2)c(C)cc1C | 0%
